Measured values as given in the supplement of paper PMC11732987, “Enantioselective OTUD7B fragment discovery through chemoproteomics screening and high-throughput optimisation” (Communications Chemistry, 2025).

Columns and labels:
Assay in all cases: log2 ratio of Biotin-Ahx-Ub-VS probe labelling (compound/DMSO); higher = less target engagement, active = hit call of the paper (q ≤ 0.05, log2 ratio ≤ -1)
Conditions in all cases: treatment time: 3 h
[1] = compound: CCC1N(CCc2sccc12)C(=O)CCl
Method in brief: (§1)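 HEK293T lysate (495 µg per sample, in Tris/CHAPS/IGEPAL buffer with protease inhibitors) was treated in triplicate with compound at 50 or 200 µM or with DMSO for 3 h. It was then treated with Biotin-Ahx-Ub-VS (0.5 µM final) for 1 h. Labelled DUBs were NeutrAvidin-enriched, digested with LysC and trypsin, and run by diaPASEF LC-MS/MS. Median-normalised label-free quantities gave average log2 ratios compound/DMSO by unpaired t-test, using proteins with ≥2 unique peptides.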

[2] = compound: CN1c2ccccc2C(CS1(=O)=O)NC(=O)CCl
Method in brief: as §1

[3] = compound: Cl.ClCC(=O)N1CCc2ncncc2C1
Method in brief: as §1

[4] = compound: Cl.Cn1ncc2C(CCCc12)NC(=O)CCl
Method in brief: as §1

[5] = compound: ClCC(=O)NC1CCOc2ccccc12
Method in brief: as §1

[6] = compound: ClCC(=O)NC1CCCc2ccccc12
Method in brief: (§2)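 The values are mean compound-versus-vehicle ratios derived by unpaired t-test. For 3 h, triplicate HEK293T lysate samples (495 µg each) were treated with compound at a series of concentrations or with vehicle, after which Biotin-Ahx-Ub-VS was added to 0.5 µM final for 1 h. Labelled deubiquitinases were enriched with NeutrAvidin, digested with LysC and trypsin, and analysed by diaPASEF LC-MS/MS. Ratios are log2 values from global-median-normalised Spectronaut label-free quantities, using proteins with two or more unique peptides.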

[7] = compound: ClCC(=O)N[C@@H]1CCCc2ccccc12
Method in brief: as §2

[8] = compound: ClCC(=O)N[C@H]1CCCc2ccccc12
Method in brief: as §2

[9] = compound: CCC1N(CCc2cc(OC)c(Cl)cc12)C(=O)CCl
Method in brief: as §1

[10] = compound: CCCC1N(CCc2cc(OC)c(OC)cc12)C(=O)CCl
Method in brief: as §1

Measured: log2 ratio of Biotin-Ahx-Ub-VS probe labelling

USP14 (UniProt P54578)
UniProt P54578, sequence (P54578 whole entry): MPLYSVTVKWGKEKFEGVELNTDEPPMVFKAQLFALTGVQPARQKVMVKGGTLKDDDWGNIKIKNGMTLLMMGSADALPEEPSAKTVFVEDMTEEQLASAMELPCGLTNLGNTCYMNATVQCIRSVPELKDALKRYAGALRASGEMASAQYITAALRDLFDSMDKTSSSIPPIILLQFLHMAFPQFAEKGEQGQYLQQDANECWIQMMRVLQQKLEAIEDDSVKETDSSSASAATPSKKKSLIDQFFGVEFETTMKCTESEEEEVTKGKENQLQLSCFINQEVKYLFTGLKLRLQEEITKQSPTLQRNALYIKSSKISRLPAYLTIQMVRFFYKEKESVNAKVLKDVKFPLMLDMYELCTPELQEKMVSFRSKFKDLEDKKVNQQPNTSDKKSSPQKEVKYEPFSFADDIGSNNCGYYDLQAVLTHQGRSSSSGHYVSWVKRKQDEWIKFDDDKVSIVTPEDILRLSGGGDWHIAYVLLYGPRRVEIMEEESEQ
inactive: [1]; compound concentration: 50uM -0.3 | [1]; compound concentration: 200uM -0.357 | [2]; compound concentration: 50uM -0.167 | [2]; compound concentration: 200uM -0.105 | [3]; compound concentration: 50uM 0.049 | [3]; compound concentration: 200uM -0.23 | [4]; compound concentration: 50uM 0.132 | [4]; compound concentration: 200uM 0.0271 | [5]; compound concentration: 50uM -0.194 | [5]; compound concentration: 200uM -0.0567 | [6]; compound concentration: 0.78uM -0.378 | [6]; compound concentration: 1.56uM -0.128 | [6]; compound concentration: 3.13uM -0.334 | [6]; compound concentration: 6.25uM -0.143 | [6]; compound concentration: 12.5uM -0.315 | [6]; compound concentration: 25uM -0.455 | [6]; compound concentration: 50uM -0.285 | [6]; compound concentration: 100uM -0.509 | [6]; compound concentration: 200uM -0.231 | [7]; compound concentration: 0.78uM -0.393 | [7]; compound concentration: 1.56uM -0.0826 | [7]; compound concentration: 3.13uM -0.368 | [7]; compound concentration: 6.25uM -0.447 | [7]; compound concentration: 12.5uM -0.296 | [7]; compound concentration: 25uM -0.25 | [7]; compound concentration: 50uM -0.116 | [7]; compound concentration: 100uM -0.289 | [7]; compound concentration: 200uM -0.289 | [8]; compound concentration: 0.78uM -0.158 | [8]; compound concentration: 1.56uM -0.187 | [8]; compound concentration: 3.13uM -0.308 | [8]; compound concentration: 6.25uM -0.249 | [8]; compound concentration: 12.5uM -0.442 | [8]; compound concentration: 25uM -0.253 | [8]; compound concentration: 50uM -0.322 | [8]; compound concentration: 100uM -0.332 | [8]; compound concentration: 200uM -0.157 | [9]; compound concentration: 50uM -0.071 | [9]; compound concentration: 200uM -0.127 | [10]; compound concentration: 50uM -0.132 | [10]; compound concentration: 200uM 0.0879
